Results taken from PubChem BioAssay.
Calls of active or inactive are those of the source.

Assays:
[1] = optical density shifts of acrAB sulA E. coli – strain DRC41, OD650, 48 h, E. coli filamentation inducer project, primary screen (AID 1152); conditions: higher = more signal, called active from +8 up or from −8 down;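 also: E. coli MC1000 strain DRC41 lacking acrAB efflux pump and sulA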
[2] = probe aLefty1 binding on compound microarray – biochemical, small-molecule microarray, 635/667 nm fluorescence, primary screen (AID 1153); conditions: higher = more signal;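 also: score merges spot fluorescence with signal-to-noise ratio from the scanned slide images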
[3] = plasmodial surface anion channel blockers, osmotic lysis – cell-based, P. falciparum Indochina, OD700, 1 h, primary screen (AID 1154); conditions: P. falciparum Indochina infected RBC osmotic lysis, higher = more signal, called active from +8 up or from −8 down
[4] = plasmodial surface anion channel blockers, osmotic lysis – cell-based, P. falciparum Indochina, OD700, 2 h, primary screen (AID 1155);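 also: lysis reports solute entry through the parasite surface anion channel PSAC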; conditions: P. falciparum Indochina infected erythrocytes, higher = more signal, called active from +8 up or from −8 down
[5] = changes in parasitized red cell lysis, either direction – P. falciparum Indochina, OD700, 3 h, PSAC antagonist project, primary screen (AID 1156); conditions: P. falciparum-infected erythrocytes, osmotic lysis, higher = more signal, called active from +8 up or from −8 down
[6] = plasmodial surface anion channel blockers, osmotic lysis – cell-based, P. falciparum Indochina, OD700, 18 h, primary screen (AID 1157); conditions: P. falciparum Indochina infected erythrocytes, osmotic lysis OD700, 18 h; higher = more signal, called active from +8 up or from −8 down
[7] = S6 kinase pathway phospho-S6 level changes – cell-based, A549, cytoblot, luminescence, serum-stimulated, primary screen (AID 1158); conditions: 5 h, higher = more signal;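 also: serum-stimulated A549 lung adenocarcinoma cells; signal is phosphorylated S6 detected by cytoblot immunostaining with HRP secondary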
[8] = molecular target: NADPH oxidase 2 (Homo sapiens) (UniProt P04839); experiment: compounds shifting NOX2 Amplex Red fluorescence – cell-based, HEK293-NOX2, PMA-stimulated, NOX inhibitor project, primary screen (AID 1159); conditions: 45 min, higher = more signal, called active from +8 up or from −8 down; also: test concentration not given here
NADPH oxidase 2 (Homo sapiens), sequence (P04839 whole entry, looked up): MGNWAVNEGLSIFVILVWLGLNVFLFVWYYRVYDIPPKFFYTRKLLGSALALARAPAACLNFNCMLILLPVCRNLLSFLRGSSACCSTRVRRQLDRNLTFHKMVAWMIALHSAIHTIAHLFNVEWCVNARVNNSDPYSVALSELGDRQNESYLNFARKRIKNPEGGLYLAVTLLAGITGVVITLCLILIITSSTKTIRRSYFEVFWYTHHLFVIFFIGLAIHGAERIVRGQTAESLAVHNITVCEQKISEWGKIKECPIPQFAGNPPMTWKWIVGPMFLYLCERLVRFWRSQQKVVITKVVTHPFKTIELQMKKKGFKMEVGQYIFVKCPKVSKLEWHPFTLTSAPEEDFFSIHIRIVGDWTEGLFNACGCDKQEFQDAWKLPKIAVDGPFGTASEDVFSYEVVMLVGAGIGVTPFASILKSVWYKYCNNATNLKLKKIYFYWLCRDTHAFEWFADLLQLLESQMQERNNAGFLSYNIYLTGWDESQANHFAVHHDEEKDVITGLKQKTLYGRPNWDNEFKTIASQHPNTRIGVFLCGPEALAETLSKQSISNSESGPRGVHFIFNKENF

[9] = molecular target: NADPH oxidase 4 (Homo sapiens) (UniProt Q9NPH5); experiment: compounds shifting NOX4 Amplex Red fluorescence – cell-based, HEK293-NOX4, tetracycline-induced, NOX inhibitor project, primary screen (AID 1160); conditions: HEK293-NOX4, Amplex Red H2O2 fluorescence, 45 min; higher = more signal, called active from +8 up or from −8 down
NADPH oxidase 4 (Homo sapiens), sequence (Q9NPH5 whole entry, looked up): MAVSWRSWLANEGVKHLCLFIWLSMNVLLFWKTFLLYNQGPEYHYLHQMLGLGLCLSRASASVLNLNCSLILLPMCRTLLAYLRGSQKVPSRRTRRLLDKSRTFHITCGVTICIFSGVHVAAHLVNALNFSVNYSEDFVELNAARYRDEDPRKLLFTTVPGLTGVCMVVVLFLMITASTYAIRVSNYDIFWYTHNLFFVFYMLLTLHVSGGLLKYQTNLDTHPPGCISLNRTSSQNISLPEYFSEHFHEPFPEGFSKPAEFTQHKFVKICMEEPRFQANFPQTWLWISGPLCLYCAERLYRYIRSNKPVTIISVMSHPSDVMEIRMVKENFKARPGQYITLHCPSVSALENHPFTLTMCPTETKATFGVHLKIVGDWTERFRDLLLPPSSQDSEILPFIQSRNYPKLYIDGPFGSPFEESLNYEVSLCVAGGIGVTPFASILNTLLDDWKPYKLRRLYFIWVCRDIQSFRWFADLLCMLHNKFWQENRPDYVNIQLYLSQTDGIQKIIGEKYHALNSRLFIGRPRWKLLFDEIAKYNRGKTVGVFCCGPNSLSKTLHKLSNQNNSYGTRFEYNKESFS

[10] = molecular target: NADPH oxidase 5 (Homo sapiens) (UniProt Q96PH1); experiment: compounds shifting NOX5 Amplex Red fluorescence – cell-based, HEK293-NOX5, NOX inhibitor project, primary screen (AID 1161); conditions: HEK293-NOX5, ionomycin, 45 min, higher = more signal
NADPH oxidase 5 (Homo sapiens), sequence (Q96PH1 whole entry, looked up): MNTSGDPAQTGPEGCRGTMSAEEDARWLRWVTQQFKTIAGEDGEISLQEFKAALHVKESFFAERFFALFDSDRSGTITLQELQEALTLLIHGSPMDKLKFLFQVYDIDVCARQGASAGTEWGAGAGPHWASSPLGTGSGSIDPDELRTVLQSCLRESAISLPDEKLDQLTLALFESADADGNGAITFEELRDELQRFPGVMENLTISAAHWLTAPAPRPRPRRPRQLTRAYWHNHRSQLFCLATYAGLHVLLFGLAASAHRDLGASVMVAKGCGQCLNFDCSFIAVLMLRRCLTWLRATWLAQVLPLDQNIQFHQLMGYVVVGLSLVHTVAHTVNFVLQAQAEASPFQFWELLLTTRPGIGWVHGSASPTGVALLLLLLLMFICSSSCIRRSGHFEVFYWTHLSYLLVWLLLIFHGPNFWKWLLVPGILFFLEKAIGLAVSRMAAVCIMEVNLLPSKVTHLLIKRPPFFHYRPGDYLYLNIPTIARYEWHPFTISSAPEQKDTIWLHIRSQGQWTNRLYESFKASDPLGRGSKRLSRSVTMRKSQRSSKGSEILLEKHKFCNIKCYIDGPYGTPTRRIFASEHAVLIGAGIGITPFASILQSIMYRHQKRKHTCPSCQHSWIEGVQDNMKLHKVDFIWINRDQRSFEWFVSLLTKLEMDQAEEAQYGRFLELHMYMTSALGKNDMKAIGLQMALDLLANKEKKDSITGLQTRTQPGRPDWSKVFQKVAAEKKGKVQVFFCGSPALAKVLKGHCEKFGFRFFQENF

[11] = compound effects on lung adenocarcinoma cell viability – A549, calcein-AM fluorescence, 48 h, basal, profiling panel (AID 1162); conditions: higher = more signal; also: test concentration not given here
[12] = compound effects on differentiated 3T3-L1 adipocyte viability – cell-based, 3T3-L1 adipocytes, calcein-AM fluorescence, 48 h, basal, profiling panel (AID 1163); conditions: 3T3-L1 adipocytes viability, higher = more signal; also: test concentration not given here
[13] = compound effects on hepatocellular carcinoma cell viability – HepG2, calcein-AM fluorescence, 48 h, basal, profiling panel (AID 1164); conditions: higher = more signal; also: test concentration not given here
[14] = compound effects on multiple myeloma cell viability – MM1S, calcein-AM fluorescence, 48 h, basal, profiling panel (AID 1165); conditions: higher = more signal; also: test concentration not given here
[15] = calcein-AM signal in unstimulated myeloma cells – cell-based, calcein-AM fluorescence, 48 h, PK04 Diversity Set, profiling panel (AID 1166); conditions: RPMI8226 myeloma viability, higher = more signal;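 also: cells grown under basal conditions without added stimulus; test concentration not given here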
[16] = JC-1 mitochondrial signal, unstimulated HepG2 cells – cell-based, JC-1 fluorescence, 24 h, 100 nL compound, profiling panel (AID 1167); conditions: HepG2 mitochondrial potential, higher = more signal; also: test concentration not given here
[17] = JC-1 mitochondrial signal, unstimulated adipocytes – cell-based, JC-1 fluorescence, 3T3-L1 adipocytes, 24 h, 100 nL compound, profiling panel (AID 1168); conditions: JC-1 mitochondrial fluorescence, higher = more signal, called active from +8 up or from −8 down; also: test concentration not given here
[18] = JC-1 mitochondrial signal, unstimulated myeloma cells – cell-based, JC-1 fluorescence, RPMI8226, 24 h, 100 nL compound, profiling panel (AID 1169); conditions: JC-1 mitochondrial potential fluorescence, higher = more signal; also: test concentration not given here
[19] = JC-1 mitochondrial signal, unstimulated MM1S myeloma – cell-based, JC-1 fluorescence, 24 h, 100 nL compound, profiling panel (AID 1170); conditions: MM1S mitochondrial potential, higher = more signal; also: test concentration not given here
[20] = resazurin metabolic signal in A549 cells – cell-based, resazurin fluorescence, 24 h, PK04 Diversity Set, profiling panel (AID 1171); conditions: A549 viability, higher = more signal, called active from +8 up or from −8 down; also: test concentration not given here

| SMILES | z-score [1] | composite z-score [2] | z-score [3] | z-score [4] | z-score [5] | z-score [6] | z-score [7] | z-score [8] | z-score [9] | z-score [10] | z-score [11] | z-score [12] | z-score [13] | z-score [14] | z-score [15] | z-score [16] | z-score [17] | z-score [18] | z-score [19] | z-score [20] |
| --- | --- | --- | --- | --- | --- | --- | --- | --- | --- | --- | --- | --- | --- | --- | --- | --- | --- | --- | --- | --- |
| C=C(CCCC)C(=O)CC[C@H](OC(=O)c1cccnc1)c1ccc(OCCO)cc1 | -0.646 (inactive) | -0.0316 | 24.3 (active) | 6.53 (inactive) | 1.8 (inactive) | 1.39 (inactive) | 0.178 | -1.12 (inactive) | 0.000526 (inactive) | -2.09 | -0.15 | 0.355 | -0.478 | -3.34 | -3.28 | 0.697 | -0.597 (inactive) | -0.658 | -1.44 | -0.475 (inactive) |
| COc1ccc(CCNC(=O)[C@@]2(C)c3ccccc3C(=O)N(c3ccc(C)cn3)[C@H]2c2ccc(CO)cc2)cc1 | -0.246 (inactive) | -0.0378 | 2.01 (inactive) | -0.1 (inactive) | 0.825 (inactive) | 0.156 (inactive) | -0.0316 | -0.911 (inactive) | -0.78 (inactive) | -1.81 | -0.0466 | -0.2 | -0.352 | -0.64 | -0.081 | -0.429 | 1.22 (inactive) | 0.143 | -0.00393 | 0.236 (inactive) |
| CCCCC(=C=CC[C@H](O)c1cccc(OCCO)c1)C[C@H](O)c1ccccn1 | 1.81 (inactive) | -0.272 | 13.6 (active) | 0.938 (inactive) | 1.09 (inactive) | -0.676 (inactive) | 1.54 | -1.12 (inactive) | -0.337 (inactive) | -1.75 | 1.35 | 1.2 | 1.3 | -0.497 | 1.43 | 1.17 | -1.63 (inactive) | 0.0444 | -1.1 | 2.05 (inactive) |
| CC(C)Cc1ccc(CN2CC[C@@H](N)C2)cc1 | -3.85 (inactive) | -0.0969 | 0.483 (inactive) | 0.933 (inactive) | -0.285 (inactive) | 0.525 (inactive) | 0.412 | -0.0323 (inactive) | -0.535 (inactive) | -1.29 | -0.336 | 0.202 | -0.375 | -3.15 | -1.65 | 2.5 | -0.559 (inactive) | -0.502 | -2.86 | 3.36 (inactive) |
| CC(C)[C@@H](C(=O)O)n1cc(C2(O)CCCCC2)nn1 | -0.0464 (inactive) | -0.188 | -0.477 (inactive) | -0.436 (inactive) | -2.15 (inactive) | -0.89 (inactive) | 0.0556 | -1.09 (inactive) | -0.176 (inactive) | -0.658 | 0.566 | 1.51 | -0.294 | 0.248 | 0.215 | 0.727 | 0.639 (inactive) | -0.302 | -0.394 | 0.194 (inactive) |
| O=C1C2C=CC(C(O)C=Cc3ccc([N+](=O)[O-])cc3)N(Nc3ccccc3F)C2C(=O)N1c1ccccc1 (stereo not given) | -1.37 (inactive) | 0.329 | 13.1 (active) | 3.11 (inactive) | 0.105 (inactive) | 1.59 (inactive) | -0.832 | -1.43 (inactive) | -3.02 (inactive) | -3.26 | -0.212 | -0.846 | -0.0729 | -1.45 | -0.343 | -1.33 | -1.55 (inactive) | -0.22 | -1.54 | 0.0067 (inactive) |
| CO[C@H]1O[C@H](CO)[C@@H](OC(=O)Nc2ccc(Br)cc2)[C@@H]2OC(=O)[C@H](Cc3cccc(Br)c3)C/C=C/C[C@@H](Cc3cccc(Br)c3)C(=O)O[C@@H]12 | 1.7 (inactive) | -0.007 | 2.13 (inactive) | 0.623 (inactive) | -0.147 (inactive) | 0.951 (inactive) | 0.0914 | -1.42 (inactive) | -0.686 (inactive) | 0.0667 | 0.193 | 0.461 | 0.31 | -1.37 | -0.228 | -0.741 | 1.78 (inactive) | -0.209 | -0.456 | -2.1 (inactive) |
| C=C(CCCC)/C(=C/C[C@H](OC(C)=O)c1ccccc1OCCO)c1cnc2ccccc2c1 | -0.413 (inactive) | -0.0054 | 17.5 (active) | 2.17 (inactive) | 1.32 (inactive) | 0.996 (inactive) | -0.0149 | -1.41 (inactive) | -0.361 (inactive) | -1.62 | 0.615 | -0.466 | 0.0984 | -3.37 | -2.83 | 1.14 | -1.26 (inactive) | -0.247 | -0.172 | -0.344 (inactive) |
| CCOC(=O)C[C@H]1[C@H](OC(=O)c2ccc(C(=O)c3ccccc3)cc2)[C@@H](NC(=O)Cc2ccc(OC)cc2)c2cc(OCCCO)ccc2N1C(=O)c1ccc2ccccc2n1 | 0.378 (inactive) | 0.131 | 3.85 (inactive) | 1.05 (inactive) | -0.392 (inactive) | 0.604 (inactive) | -0.0822 | -1.03 (inactive) | 0.492 (inactive) | 1.53 | 1.33 | -0.121 | 0.493 | -0.854 | -0.614 | 0.658 | 2.22 (inactive) | -0.234 | 0.567 | -0.383 (inactive) |
